Hits are enriched below; roughly 21% of the tested compounds scored in any of these assays.
TDP1 cell CPT: DT40-hTDP1 cell growth loss with CPT. chicken DT40 Tdp1-/-;hTDP1 cells + 20 nM CPT, ATP luminescence, 48 h. Potency, µM (highest dose often 46.2 µM), for the others: top-dose activity change, negative = growth inhibition, usual class: inhibitors. 420,000 tested, 12% active; also: potency is read from the fitted curve at half-maximal effect; % is scaled to controls: 0 for no effect and ±100 for the full control effect; nearly all actives have a fitted effect of over 55% in size
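Chicken DT40 Tdp1-/- cells stably complemented with human TDP1 were seeded at 400 cells/well in medium containing 20 nM camptothecin, exposed to pin-transferred compounds, and grown at 37 °C for at least 48 hr. Viability was read as ATP luminescence.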
DT40 TDP1 no CPT: qHTS for Inhibitors of human tyrosyl-DNA phosphodiesterase 1 (TDP1): qHTS in cells in absence of CPT | DT40 Tdp1-/- hTDP1 cells, no CPT, ATP luminescence, 48 h | Potency, µM (top dose mostly 46.2 µM), inactives show top-dose activity change, negative = growth inhibition, hits mostly inhibitors | 420,000 tested, 15% active; also: potency is read from the fitted curve at half-maximal effect; % is scaled to controls: 0 for no effect and ±100 for the full control effect; nearly all actives have a fitted effect of over 55% in size
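Growth of hTDP1-complemented DT40 Tdp1-knockout cells is measured by ATP luminescence after at least 48 hr compound exposure at 37 °C, with DMSO substituting for the 20 nM CPT used in the parallel screen.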
D3 ag: D3 dopamine receptor (human) agonism; P35462; D3R DiscoveRx beta-arrestin cells, luminescence, 90 min; max activation, %; 410,000 tested, 0.58% active; in the data active = max activation above about 30%; also: 0% is about no effect
Target sequence (P35462 whole entry, looked up): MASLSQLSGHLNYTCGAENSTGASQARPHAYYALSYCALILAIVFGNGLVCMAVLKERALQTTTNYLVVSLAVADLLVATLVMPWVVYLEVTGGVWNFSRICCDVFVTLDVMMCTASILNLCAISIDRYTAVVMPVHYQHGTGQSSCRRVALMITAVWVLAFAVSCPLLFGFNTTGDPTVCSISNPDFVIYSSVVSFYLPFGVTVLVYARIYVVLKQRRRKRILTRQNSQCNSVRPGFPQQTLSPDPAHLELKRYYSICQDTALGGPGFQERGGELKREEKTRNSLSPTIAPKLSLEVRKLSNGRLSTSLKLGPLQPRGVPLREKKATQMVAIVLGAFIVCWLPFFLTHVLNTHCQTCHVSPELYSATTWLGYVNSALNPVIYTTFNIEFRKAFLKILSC
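Cells at 1500/well, incubated overnight, then treated with pinned compounds (dopamine as control) for 90 min at 37 degrees C. DiscoveRx reagent added for 30 - 60 minutes at room temperature; luminescence read.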
ClpP mod: qHTS Assay for Activators of ClpP | ATP-dependent Clp protease proteolytic subunit (Bacillus subtilis (strain 168)), P80244 | purified B. subtilis ClpP, FRET peptide cleavage, 20 min | Potency, µM (titrated, usually from 57.5 µM), without a hit: at the highest dose activity change, negative = active | 340,000 tested, 1.9% active; active = well fitted falling curve with a large enough effect; inconclusive = small, poorly fitted or top-dose-only effect; inactive = no such curve, though single readings can be large or run the other way; also: potency is read from the fitted curve at half-maximal effect; the source files actives as falling curves though it sought activators and does not explain the sign; nearly all actives have a fitted effect of over 65% in size
Target sequence (P80244 whole entry, looked up): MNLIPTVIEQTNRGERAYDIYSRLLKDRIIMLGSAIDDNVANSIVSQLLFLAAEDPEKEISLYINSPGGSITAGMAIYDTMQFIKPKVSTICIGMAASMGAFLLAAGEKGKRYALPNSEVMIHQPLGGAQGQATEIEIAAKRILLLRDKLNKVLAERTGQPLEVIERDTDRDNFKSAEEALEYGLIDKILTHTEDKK
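ClpP 10 microg/mL final, pH 8 Tris/KCl buffer with BSA, glycerol, Tween-20; compound pinned in; FRET-FV substrate; RT 20 min; Ex320/Em430; ΔFRET vs ADEP 5.8 microM, DMSO, no enzyme.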
DRD3 antagonist: blocks the human D3 dopamine receptor. P35462. D3R cells, DiscoveRx beta-arrestin luminescence, antagonist mode; stronger effect = lower value. max response, negative = inhibition, %. 360,000 tested, 2.5% active; in the data active = max response below about -50%; inconclusive = no clear call, values can overlap the other calls; also: % is scaled to controls: 0 for no effect and ±100 for the full control effect
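Cells expressing the human receptor were seeded at 1500 cells/well, incubated overnight at 37 degrees C in 5% CO2, then exposed to library compounds with dopamine controls for 90 minutes at 37 degrees C before luminescent detection.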
IL1B secr inh: blocks inflammasome-driven IL-1 beta release; activity change, % at 57.5 µM; AID 743279; THP-1 LPS/ATP IL-1B secretion, AlphaLISA, 16 h; stronger effect = lower value; 360,000 tested, 4.7% active; in the data active = activity change below about -50%; inconclusive = mostly about -30% to -49%; also: % is scaled to controls: 0 for no effect and ±100 for the full control effect
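Secreted IL-1B measured by AlphaLISA bead assay after 16 h compound exposure of THP-1 cells; compounds (final up to 57.5 uM) added 1 h before LPS (250 ng/mL) and ATP (1.25 mM) stimulation; lower signal means less secretion.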
The depositor's hits bear a star; u = inconclusive; x = no result given. Unless noted, calls follow the shape of the dose curve; as a rule, active = well fitted inhibition curve with a large enough effect; inconclusive = small, poorly fitted or top-dose-only effect; inactive = flat fitted curve, though single readings scatter.

SMILES	TDP1 cell CPT	DT40 TDP1 no CPT	D3 ag	ClpP mod	DRD3 antagonist	IL1B secr inh
Cc1cc(C)c(NC(=O)CNC(=O)COC(=O)/C=C/c2cccs2)c(C)c1	-6%	-12%	-11	1%	0	17
Cc1ccc2c(CC(=O)N(C)c3c(N)n(Cc4ccccc4)c(=O)[nH]c3=O)coc2c1	-2%	-19%	-4	25µM*	-26	17
CCN(CC)S(=O)(=O)c1ccc(C)c(NC(=O)CNc2cccc(S(=O)(=O)N3CCCC3)c2)c1	18µM*	13µM*	5	-2%	12	3
Cc1ccc(OCC(=O)Nc2cc(S(=O)(=O)N3CCCCC3)ccc2N2CCN(C)CC2)c(C)c1	15µM*	9.2µM*	-17	-1%	2	u
CN(CC(=O)Nc1cccc(F)c1)C(=O)c1cc([N+](=O)[O-])ccc1N1CCCCC1	u	29µM*	-8	2%	-16	15
COC(=O)c1ccc(Cn2nc(C)c(Cl)c2C)o1	-10%	0%	-1	5%	1	5
CC(C)C[C@H](NC(=O)c1nc[nH]c1C(=O)NCc1ccccc1)C(=O)OC(C)(C)C	u	u	-6	2%	u	4
Cc1ccc2nc(/C(C#N)=C/c3ccc(-c4ccc(F)cc4F)o3)[nH]c2c1	2.9µM*	5.2µM*	-14	0%	x	x
Cc1ccc(/C=C2/NC(=O)N(c3ccccc3)C2=O)o1	10µM*	16µM*	-2	0%	-22	0
COc1ccc(-n2c(-c3ccco3)nc3c(cnn3-c3ccccc3Cl)c2=O)cc1	u	u	-9	-1%	x	x
Cc1nc(NC(=O)c2ccco2)sc1-c1csc(Nc2ccc(Cl)cc2)n1	21µM*	16µM*	52*	-12%	57	-9
COc1cc(C(=O)NCC(c2cccs2)N2CCOCC2)cc(Br)c1OCc1ccccc1 (configuration not stated)	9.2µM*	9.2µM*	-2	-2%	-10	-8
CCCS(=O)(=O)c1nc(S(=O)(=O)c2ccc(C)cc2)c(N2CCC(C(N)=O)CC2)s1	u	-14%	4	-2%	-18	u
Cc1cccc(CCN2C(Nc3ccccc3)=NC[C@@H]2C)c1	-29%	u	-33	-3%	-9	-27
CC1(C)C(c2ccccc2)=NC(c2ccc(Br)cc2)N1O (configuration not stated)	17%	u	-2	-3%	-12	-18
CC1CCCCC1NC(=O)CNC(=O)c1cccs1 (configuration not stated)	10%	-21%	2	1%	-2	7
CC1CC(C)CN(S(=O)(=O)c2ccc3c(c2)NC(=O)C(C)C(=O)N3)C1 (configuration not stated)	-21%	-19%	2	1%	10	41
Cc1cccc(C)c1-n1nnnc1C1(C)CCC(=O)N1Cc1cccnc1 (configuration not stated)	-9%	-24%	4	-1%	-2	64
Cc1nn(CCc2nn[nH]n2)c2nc(C(F)(F)F)cc(C(F)(F)F)c12	5%	6%	3	10µM*	21	12
Cc1ccc(S(=O)(=O)N2CCC(=O)N(C(COCc3ccc(Cl)c(Cl)c3)Cc3ccccc3)CC2)cc1 (configuration not stated)	u	23µM*	-15	-3%	1	48
Cc1c(O)ccc(C(=O)CN2CCN(c3ccccc3F)CC2)c1O	u	23µM*	-6	-2%	-28	12
CC(C)N(C(=O)CSc1nnc(-c2cc3ccccc3cc2O)n1Cc1ccco1)C(C)C	13µM*	21µM*	-8	-7%	11	-7
CCN(CC)S(=O)(=O)c1nnc(NC(=O)c2ccc(C(C)C)cc2)s1	-17%	-27%	-10	-12%	x	x
COc1ccc(NC(=O)CSc2cc(C)nc3c(-c4ccccc4)cnn23)cc1	25%	u	2	x	3	20
CC(C)CC(=O)[C@@H](O)Cc1ccc(O)cc1	-3%	-22%	0	0%	30	22
SMILES	TDP1 cell CPT	DT40 TDP1 no CPT	D3 ag	ClpP mod	DRD3 antagonist	IL1B secr inh
CC1(C)Cc2c(sc(NC(=O)c3ccc4ncsc4c3)c2C(N)=O)C(C)(C)N1	u	u	-1	x	14	-215*
COc1cc(/C=N/N=C2/C(=O)Nc3ccccc32)ccc1O	-21%	-30%	-9	1%	-25	u
O=C(CCn1c(=O)c2cccn2c2ccc(F)cc21)NCCc1ccc(Cl)cc1	u	15µM*	-28	-13%	x	x
CCOC(=O)C(C)Oc1cccc2c(=O)n(CC(=O)NCc3ccc4c(c3)OCO4)ccc12 (configuration not stated)	2.6µM*	2.3µM*	-10	35%	-4	-20
COc1ccc(SCCN2CC[C@@H](O)CCC2=O)cc1	u	-20%	-17	-1%	-9	3
COc1ccc(-c2nnn3c2nc(NCc2ccccc2)c2ccccc23)cc1	-19%	16%	0	-6%	1	33
CCN1C(=O)c2ccccc2S(=O)(=O)c2ccc(C(=O)NCc3ccc(F)cc3)cc21	u	23µM*	-7	2%	x	x
COc1ccc(N2C(=O)CC(NC34CC5CC(CC(C5)C3)C4)C2=O)c(OC)c1 (configuration not stated)	6%	-2%	6	1%	26	8
CC1C(=O)N(Cc2cn(Cc3ccco3)nn2)CCS(=O)(=O)N1Cc1ccc(-c2cccc(N(C)C)c2)cc1 (configuration not stated)	26µM*	16µM*	-7	4%	-10	-18
Cc1ccc(CCNS(=O)(=O)c2ccc(C)cc2)cc1	u	-18%	1	-2%	u	-22
O=C(CCC(=O)N1CCSc2ccccc21)NCc1ccccc1	u	-9%	-5	-1%	-21	-12
CC(=O)c1ccccc1NC(=O)c1ccc(OCc2c(C)noc2C)cc1	u	18µM*	17	x	23	-66*

Screens deposited in PubChem BioAssay by National Center for Advancing Translational Sciences (NCATS).
